YB-1 expr inh – YB-1 expression inhibition; U2OS, qRT-PCR YB-1 vs CDIP delta delta Cp, 16 h; hits give high values; zero = DMSO, each unit about twofold; delta delta Cp (YB-1 minus CDIP) (no concentration beside the values); hit rate 0.37% among 30,000; AID 434959;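 active means delta delta Cp rounded down to an integer at or above 3, about 3 SD of DMSO wells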;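 further: higher means less YB-1 transcript or more CDIP transcript relative to DMSO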
Shh pathway inh – Sonic Hedgehog pathway inhibition. Shh-LIGHT2 Gli-luciferase reporter, 30 h. inhibition, % (concentration not given with the values). hit rate 2.1% among 22,000;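 active means mean inhibition across valid replicates above about 65%, limit read from the data; inconclusive means mean under the limit, yet half or more replicates past it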;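 further: pathway switched on by Shh-conditioned medium diluted 1 in 25 in low serum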
PD-1 reverse act – reversal of PD-1 mediated T-cell inhibition. activation, % (no concentration beside the values). 29,000 tested, under 10 active. primary human CD4 T cells, PD-L1 beads, CellTiter-Glo 96 h; call rule not given here;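 further: 0% = median vehicle wells and 100% = positive control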
NOMO-1 viab – STK33 inhibitor candidate reducing NOMO-1 cell viability; NOMO-1 AML viability, CellTiter-Glo luminescence, 72 h; inhibition, % (concentration not given with the values); hit rate 7.5% among 37,000; AID 2330; in the data active means inhibition above about 80%; inconclusive means no clear call, values can overlap the other calls
MITF inh – inhibitors of MITF. TRPM1 promoter luciferase, luminescence, 24 h. inhibition, % (concentration not given with the values). hit rate 0.28% among 37,000; in the data active means inhibition above about 85%; inconclusive means no clear call, values can overlap the other calls; inactive means below about 68%;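 further: human melanocyte line stably carrying TRPM1 promoter luciferase reporter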
* hit, by the source's call; ? = inconclusive; · = no result shown. Only some compounds are listed: those with a hit (about 7.4% of all), similar ones and a draw of the others.

SMILES | YB-1 expr inh | Shh pathway inh | PD-1 reverse act | NOMO-1 viab | MITF inh
CC(C)(C)C1CCC2(CC1)C(C#N)C2(C#N)C(=O)c1ccccc1 (configuration not stated) | 0.0583 | ? | -5.6 | 125.4* | 85.3*
COc1ccc(S(=O)(=O)N(C)C[C@H]2Oc3c(NC(=O)c4nc5ccccc5s4)cccc3C(=O)N([C@@H](C)CO)C[C@H]2C)cc1 | 7.87* | -16.8 | · | 61.4 | 1.1
C[C@H]1CN([C@@H](C)CO)C(=O)Cc2cc(NC(=O)Nc3ccc(C(F)(F)F)cc3)ccc2O[C@H]1CN(C)C(=O)Nc1ccc2c(c1)OCO2 | 0.403 | -23.3 | -1.8 | 2.0 | -13.3
COc1ccc(C2=Nc3ccccc3SC(c3ccccc3)C2)cc1 (configuration not stated) | -0.0223 | 80.3* | -0.8 | 113.4* | -2.5
Cc1ccccc1NC(=O)CSc1nnc(-c2ccc(C(C)(C)C)cc2)n1C | · | · | 3.0 | 37.3 | -3.6
C[C@@H]1CN([C@@H](C)CO)C(=O)c2cccc(NC(=O)NC3CCCCC3)c2O[C@@H]1CN(C)Cc1ccc(Cl)c(Cl)c1 | 0.579 | -15.7 | -1.7 | 100.5* | -0.3
C[C@@H]1CN([C@@H](C)CO)C(=O)c2cccc(NC(=O)CCCCCC(=O)Nc3ccccc3N)c2O[C@@H]1CN(C)Cc1ccc2c(c1)OCO2 | 0.00429 | · | -1.3 | ? | 17.1
Cc1ccc(Nc2nnc(-c3ccc(C)c(S(=O)(=O)NCC4CCCO4)c3)c3ccccc23)cc1 (configuration not stated) | -0.315 | 91.0* | -1.4 | 119.2* | -1.6
CC(C)NC(=O)Nc1ccc2c(c1)CC(=O)N([C@@H](C)CO)C[C@@H](C)[C@@H](CN(C)Cc1ccc(Oc3ccccc3)cc1)O2 | 0.108 | 25.6 | -3.1 | 89.0* | 25.0
N#C/C(=C\Nc1cnccn1)S(=O)(=O)c1ccc(C(F)(F)F)cn1 | -0.191 | -13.3 | 0.7 | 15.5 | 14.1
O=C(Cn1nnc2ccccc21)c1ccc(Oc2ccc([N+](=O)[O-])cc2)cc1 | · | · | 2.2 | 1.4 | 62.4
C[C@@H]1CCCCO[C@@H](CN(C)Cc2ccc3c(c2)OCO3)[C@@H](C)CN([C@H](C)CO)C(=O)c2cc(NS(=O)(=O)c3cccs3)ccc2O1 | -0.514 | 73.9* | -1.8 | 29.0 | 0.5
O=C(CSc1n[nH]c(-c2ccc(Cl)cc2Cl)n1)N1CCc2ccccc21 | · | · | 1.8 | -0.6 | -10.1
C[C@H](CO)N1C[C@H](C)[C@@H](CN(C)Cc2ccc(Oc3ccccc3)cc2)Oc2ccc(NC(=O)CCC(F)(F)F)cc2C1=O | -0.121 | · | 0.3 | 2.0 | -7.7
Cc1ccc(S(=O)(=O)Nc2ccc3c(c2)C(=O)N([C@H](C)CO)C[C@@H](C)[C@H](CN(C)Cc2ccc(C(F)(F)F)cc2)O3)cc1 | 0.166 | -22.4 | 0.9 | 10.4 | 0.6
CC(=O)OC(CCCCc1ccc(O)c(O)c1)CCc1ccc(O)c(O)c1 (configuration not stated) | 2.32 | -17.8 | -2.4 | 35.2 | 10.0
O=C(Oc1ccccc1)Oc1ccc2oc(=O)sc2c1 | 0.0785 | · | -2.2 | 45.7 | 3.0
C[C@@H]1CN([C@@H](C)CO)C(=O)c2cc(NS(=O)(=O)c3ccc(F)cc3)ccc2O[C@@H]1CN(C)Cc1ccc(Oc2ccccc2)cc1 | -0.369 | · | · | 111.5* | 28.7
C[C@H]1CN([C@@H](C)CO)C(=O)Cc2cc(NC(=O)Nc3ccc(F)cc3)ccc2O[C@H]1CN(C)Cc1ccccc1 | 0.0157 | · | 0.3 | 10.6 | -4.9
CCCCCCCC/C=C\CCCCCCCc1cccc(O)c1C(=O)O | -0.282 | 66.0* | 1.2 | 34.5 | 10.5
O=C1CC(SCc2ccc(Cl)cc2)C(=O)N1c1ccc(Br)cc1 (configuration not stated) | 0.215 | 93.6* | 0.1 | 12.2 | 4.4
Cc1cc(C(=O)Nc2cccc3c2O[C@@H](CN(C)Cc2ccc(Oc4ccccc4)cc2)[C@@H](C)CN([C@@H](C)CO)C3=O)n(C)n1 | 0.601 | -8.8 | -1.1 | 34.3 | -12.6
COC(=O)c1ccccc1NC(=O)CNC(=O)c1ccccc1F | · | · | · | 2.3 | -30.2
C[C@H](CO)N1C[C@H](C)[C@H](CN(C)C(=O)Nc2ccccc2)Oc2ccc(NC(=O)Nc3ccc(C(F)(F)F)cc3)cc2CC1=O | 0.019 | 26.9 | · | 92.1* | 7.8
COc1ccccc1NC(=O)CSc1nc(C)cc(C(F)(F)F)n1 | · | · | 0.1 | -12.2 | -21.8
SMILES | YB-1 expr inh | Shh pathway inh | PD-1 reverse act | NOMO-1 viab | MITF inh
C[C@H](CO)N1C[C@H](C)[C@@H](CN(C)Cc2ccc(C(F)(F)F)cc2)Oc2c(NC(=O)c3nc4ccccc4s3)cccc2C1=O | -0.119 | 13.7 | -3.4 | 106.1* | 12.3
Cc1ccc(-c2nc(SCC(=O)Nc3cc(C)c(C)cc3Br)n[nH]2)cc1 | · | · | · | 12.2 | -4.6
COc1ccc(S(=O)(=O)NCc2ccccc2)cc1-c1nnc2c3ccccc3c(C)nn12 | · | · | · | 115.7* | 36.4
COc1cc2c(cc1NC(=O)COc1cccc(C)c1C)oc1ccccc12 | · | · | 3.1 | 14.6 | -4.7
C[C@H]1CN([C@@H](C)CO)C(=O)Cc2cc(NS(=O)(=O)c3ccccc3)ccc2O[C@H]1CN(C)Cc1ccc(Oc2ccccc2)cc1 | 0.0116 | -33.4 | · | 70.4 | 26.6
COc1ccc(S(=O)(=O)N(C)C[C@@H]2Oc3ccc(NC(=O)Nc4ccc5c(c4)OCO5)cc3CC(=O)N([C@H](C)CO)C[C@@H]2C)cc1 | -0.0941 | -27.3 | 0.5 | 114.1* | 34.1
C[C@H]1CN([C@@H](C)CO)C(=O)c2cccc(NC(=O)Nc3ccc(C(F)(F)F)cc3)c2O[C@H]1CN(C)C(=O)Nc1ccccc1 | 0.259 | -14.6 | -8.1 | 103.3* | 17.0
C[C@H](CO)N1C[C@H](C)[C@@H](CN(C)S(=O)(=O)c2ccccc2)Oc2c(NC(=O)Nc3ccc(C(F)(F)F)cc3)cccc2C1=O | -0.69 | -15.7 | -0.1 | 34.3 | -3.2
CC(C)(C)C1CCc2c(sc(NC(=O)COc3ccc(Cl)cc3)c2C(N)=O)C1 (configuration not stated) | · | · | · | 89.1* | -6.3
COc1ccc(S(=O)(=O)Nc2cccc3c2O[C@@H](CN(C)Cc2ccc(C(=O)Nc4ccccc4N)cc2)[C@@H](C)CN([C@H](C)CO)C3=O)cc1 | -0.178 | · | 1.7 | 110.3* | 33.8
COC(=O)c1ccc(C)c(NC(=O)CN(c2cc(Cl)c(Cl)cc2Cl)S(C)(=O)=O)c1 | · | · | · | 96.1* | -0.1
COc1ccc(S(=O)(=O)N(C)C[C@@H]2Oc3ccc(NC(=O)Nc4ccc(F)cc4)cc3CC(=O)N([C@H](C)CO)C[C@@H]2C)cc1 | -0.57 | · | · | 32.6 | 10.0
CCC(C)C1=NN(C(=O)c2ccccc2)C(O)(C(=O)OC)C1 (configuration not stated) | 0.584 | -33.0 | 0.4 | 76.7 | -49.1
COC(=O)c1ccccc1NC(=O)c1ccc(NC(=O)CSc2ccc(Cl)cc2)cc1 | · | · | 0.4 | -2.3 | -0.7
O=C(CSc1ccccn1)Nc1cccc(F)c1 | · | · | · | -4.6 | -49.8
C[C@@H]1CN([C@@H](C)CO)C(=O)c2cccc(NS(=O)(=O)c3ccc(Cl)cc3)c2O[C@H]1CN(C)Cc1ccc(C(=O)Nc2ccccc2N)cc1 | -0.325 | · | 0.4 | 48.4 | -11.3
C[C@H]1CN([C@@H](C)CO)C(=O)Cc2cc(NS(=O)(=O)c3ccc(Cl)cc3)ccc2O[C@@H]1CN(C)Cc1ccc(-c2ccccc2)cc1 | 0.142 | 14.6 | -1.0 | 124.2* | 17.8
C=CCC1OC(=O)CCNC(=O)C(C)N(C)C(=O)C(C(C)C)N(C)C(=O)C(C(C)CC)NC(=O)C2CCCN2C1=O (configuration not stated) | -0.428 | 38.3 | 0.6 | 112.0* | -66.3
Cc1ccc(S(=O)(=O)Nc2ccc3c(c2)C(=O)N([C@H](C)CO)C[C@H](C)[C@H](CN(C)Cc2ccc(Cl)c(Cl)c2)OCCCC[C@@H](C)O3)cc1 | -0.431 | -17.9 | -11.7 | 110.7* | 79.7
C[C@@H]1CN([C@H](C)CO)C(=O)c2cccc(NC(=O)c3ccc(-c4nccs4)cc3)c2O[C@H]1CN(C)Cc1ccc(-c2ccccc2)cc1 | 0.172 | 16.1 | -1.8 | 24.3 | 7.6
C[C@@H]1CN([C@@H](C)CO)C(=O)Cc2cc(N(C)C)ccc2O[C@@H]1CN(C)Cc1ccccc1 | 0.134 | 2.3 | · | 122.2* | 28.6
Cc1ccnc(NC(c2ccsc2)c2ccc3ccc(C)nc3c2O)c1 (configuration not stated) | · | · | -17.2 | 89.1* | 7.4
O=S(=O)(NCCNC/C=C/c1ccc(Br)cc1)c1cccc2cnccc12 | -0.0236 | 81.0* | -2.9 | 57.8 | 25.8
Cn1c(-c2ccc(Cl)cc2)cs/c1=N\C(=S)NCCc1ccccc1 | -0.483 | 91.1* | 0.2 | 19.1 | 3.7
